# Test results taken from paper PMC7862700, “An all-to-all approach to the identification of sequence-specific readers for epigenetic DNA modifications on cytosine”.
# Assays:
# Experiment in all cases: DAPPL (digital affinity profiling via proximity ligation, sequencing); 10 mM Tris-HCl pH 7.5, 50 mM NaCl, 1 mM DTT, 4% glycerol, room temperature, 30 min; GST-TFs on glutathione beads, 16-mer random dsDNA library, 0.1% formaldehyde crosslink after washing; high values mean tight binding
# FLI1 = target: T1, FLI1 (Homo sapiens, UniProt Q01543 1-452); conditions: protein: recombinant; tags: N-terminal GST; dsDNA, one strand shown
# T1 sequence: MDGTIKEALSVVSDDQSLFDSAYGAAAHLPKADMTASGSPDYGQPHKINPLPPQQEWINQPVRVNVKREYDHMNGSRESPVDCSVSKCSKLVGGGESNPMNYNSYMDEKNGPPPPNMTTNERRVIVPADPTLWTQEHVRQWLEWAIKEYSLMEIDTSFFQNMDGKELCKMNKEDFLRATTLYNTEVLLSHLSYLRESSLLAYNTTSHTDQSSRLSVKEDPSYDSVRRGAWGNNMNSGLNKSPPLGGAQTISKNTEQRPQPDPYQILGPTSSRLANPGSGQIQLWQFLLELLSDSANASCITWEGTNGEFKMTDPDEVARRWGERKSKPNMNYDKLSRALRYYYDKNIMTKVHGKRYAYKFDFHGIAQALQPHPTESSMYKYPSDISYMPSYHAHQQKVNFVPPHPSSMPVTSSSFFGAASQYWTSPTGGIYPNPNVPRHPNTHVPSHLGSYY
# Procedure, shortened: (§1)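 Pools were built from human transcription factors expressed in yeast as GST fusions, captured on glutathione beads and DNA-barcoded, along with a tag-only sample. Incubation with 200 nmole of a 16-mer random double-stranded DNA library lasted 30 min at room temperature in Tris/NaCl/DTT/glycerol buffer, and was followed by washing, 0.1% formaldehyde crosslinking, proximity ligation, PCR amplification and Illumina NextSeq500 sequencing. Binding signal is the quotient of each hexamer's read frequency for a factor and its frequency for the tag-only sample.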
# ELK1 = target: T2, ELK1 (Homo sapiens, UniProt P19419 1-428); conditions: protein: recombinant; tags: N-terminal GST; dsDNA, one strand shown
# T2 sequence: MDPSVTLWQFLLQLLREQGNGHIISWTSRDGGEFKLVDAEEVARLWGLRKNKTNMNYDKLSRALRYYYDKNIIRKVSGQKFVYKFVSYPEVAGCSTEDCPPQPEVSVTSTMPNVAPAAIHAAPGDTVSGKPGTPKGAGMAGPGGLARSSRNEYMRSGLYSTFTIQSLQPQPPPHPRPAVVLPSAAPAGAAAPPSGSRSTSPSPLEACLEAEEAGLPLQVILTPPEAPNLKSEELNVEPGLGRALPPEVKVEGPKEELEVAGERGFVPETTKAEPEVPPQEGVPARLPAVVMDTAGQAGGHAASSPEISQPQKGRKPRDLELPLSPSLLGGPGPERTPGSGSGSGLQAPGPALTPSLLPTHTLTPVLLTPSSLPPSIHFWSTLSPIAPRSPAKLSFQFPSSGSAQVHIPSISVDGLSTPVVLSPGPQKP
# Procedure, shortened: as §1
# GABPA = target: T3, GABPA (Homo sapiens, UniProt Q06546 1-454); conditions: protein: recombinant; tags: N-terminal GST; dsDNA, one strand shown
# T3 sequence: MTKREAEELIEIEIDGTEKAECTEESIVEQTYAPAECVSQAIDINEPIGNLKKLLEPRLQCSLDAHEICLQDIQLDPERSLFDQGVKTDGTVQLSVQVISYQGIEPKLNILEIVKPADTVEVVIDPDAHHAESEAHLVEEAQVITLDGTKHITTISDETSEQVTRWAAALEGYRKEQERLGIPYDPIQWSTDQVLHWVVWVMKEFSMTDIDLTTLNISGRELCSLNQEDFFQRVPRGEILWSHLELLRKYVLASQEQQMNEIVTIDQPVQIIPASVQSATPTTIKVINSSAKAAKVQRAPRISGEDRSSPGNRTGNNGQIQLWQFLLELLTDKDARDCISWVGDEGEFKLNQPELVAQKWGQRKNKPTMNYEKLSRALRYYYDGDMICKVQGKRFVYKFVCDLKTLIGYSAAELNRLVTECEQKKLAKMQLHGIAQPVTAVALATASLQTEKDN
# Procedure, shortened: as §1
# ERG = target: T4, ERG (Homo sapiens, UniProt P11308 1-479); conditions: protein: recombinant; tags: N-terminal GST; dsDNA, one strand shown
# T4 sequence: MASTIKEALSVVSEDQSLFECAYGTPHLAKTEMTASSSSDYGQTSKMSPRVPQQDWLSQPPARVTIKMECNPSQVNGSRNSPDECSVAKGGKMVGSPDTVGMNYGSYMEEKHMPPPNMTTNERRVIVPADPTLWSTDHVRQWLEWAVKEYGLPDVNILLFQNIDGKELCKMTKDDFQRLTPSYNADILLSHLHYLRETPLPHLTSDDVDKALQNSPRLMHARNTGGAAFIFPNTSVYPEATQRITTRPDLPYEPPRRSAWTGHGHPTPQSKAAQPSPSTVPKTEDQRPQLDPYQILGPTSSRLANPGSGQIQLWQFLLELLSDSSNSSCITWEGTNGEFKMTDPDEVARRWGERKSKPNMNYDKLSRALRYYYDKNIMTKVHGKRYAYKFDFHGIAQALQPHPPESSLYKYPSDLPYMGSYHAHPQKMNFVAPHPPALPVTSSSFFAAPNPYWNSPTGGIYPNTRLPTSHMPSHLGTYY
# Procedure, shortened: as §1
# ELF1 = ELF1 (Homo sapiens, UniProt P32519 1-619); conditions: protein: recombinant; tags: N-terminal GST; dsDNA, one strand shown
# Chain of ELF1 (P32519 whole entry): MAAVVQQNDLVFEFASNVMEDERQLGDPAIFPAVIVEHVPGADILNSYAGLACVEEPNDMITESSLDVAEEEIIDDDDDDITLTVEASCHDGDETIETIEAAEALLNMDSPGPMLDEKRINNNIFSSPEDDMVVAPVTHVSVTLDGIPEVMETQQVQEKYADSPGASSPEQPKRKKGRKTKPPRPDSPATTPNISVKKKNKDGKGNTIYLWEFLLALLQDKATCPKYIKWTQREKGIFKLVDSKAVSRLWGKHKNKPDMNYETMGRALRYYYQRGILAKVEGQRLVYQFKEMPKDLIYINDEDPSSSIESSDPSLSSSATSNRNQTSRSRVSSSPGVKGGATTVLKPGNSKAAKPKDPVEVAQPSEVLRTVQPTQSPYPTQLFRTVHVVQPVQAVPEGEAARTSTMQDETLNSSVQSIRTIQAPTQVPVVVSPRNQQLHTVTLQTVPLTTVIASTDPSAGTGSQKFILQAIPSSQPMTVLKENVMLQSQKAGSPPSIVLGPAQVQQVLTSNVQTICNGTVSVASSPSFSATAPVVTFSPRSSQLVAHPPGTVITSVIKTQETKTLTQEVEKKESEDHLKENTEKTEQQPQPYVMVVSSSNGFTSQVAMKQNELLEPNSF
# Procedure, shortened: as §1
# EHF = target: T5, EHF (Homo sapiens, UniProt Q9NZC4 1-300); conditions: protein: recombinant; tags: N-terminal GST; dsDNA, one strand shown
# T5 sequence: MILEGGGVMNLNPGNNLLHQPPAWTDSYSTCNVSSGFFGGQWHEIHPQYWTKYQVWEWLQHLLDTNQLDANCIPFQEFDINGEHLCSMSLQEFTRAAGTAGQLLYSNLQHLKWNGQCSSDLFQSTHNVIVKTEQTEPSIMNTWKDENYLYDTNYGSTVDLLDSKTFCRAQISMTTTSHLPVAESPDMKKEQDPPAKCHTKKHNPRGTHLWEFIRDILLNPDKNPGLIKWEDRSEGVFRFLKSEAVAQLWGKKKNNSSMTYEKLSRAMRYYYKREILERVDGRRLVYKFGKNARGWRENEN
# Procedure, shortened: as §1
# SPI1 = SPI1 (Homo sapiens, UniProt P17947 1-270); conditions: protein: recombinant; tags: N-terminal GST; dsDNA, one strand shown
# Procedure, shortened: as §1
# SPIB = SPIB (Homo sapiens, UniProt Q01892 1-262); conditions: protein: recombinant; tags: N-terminal GST; dsDNA, one strand shown
# Chain of SPIB (Q01892 whole entry): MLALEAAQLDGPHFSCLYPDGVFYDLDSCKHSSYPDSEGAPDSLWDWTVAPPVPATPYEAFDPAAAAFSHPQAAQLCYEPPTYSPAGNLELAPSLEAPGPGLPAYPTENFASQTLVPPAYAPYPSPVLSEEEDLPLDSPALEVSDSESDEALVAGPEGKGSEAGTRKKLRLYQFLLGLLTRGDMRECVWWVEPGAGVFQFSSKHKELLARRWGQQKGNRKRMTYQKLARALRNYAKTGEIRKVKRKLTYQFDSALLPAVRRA
# Procedure, shortened: as §1
# ELK3 = target: T6, ELK3 (Homo sapiens, UniProt P41970 1-407); conditions: protein: recombinant; tags: N-terminal GST; dsDNA, one strand shown
# T6 sequence: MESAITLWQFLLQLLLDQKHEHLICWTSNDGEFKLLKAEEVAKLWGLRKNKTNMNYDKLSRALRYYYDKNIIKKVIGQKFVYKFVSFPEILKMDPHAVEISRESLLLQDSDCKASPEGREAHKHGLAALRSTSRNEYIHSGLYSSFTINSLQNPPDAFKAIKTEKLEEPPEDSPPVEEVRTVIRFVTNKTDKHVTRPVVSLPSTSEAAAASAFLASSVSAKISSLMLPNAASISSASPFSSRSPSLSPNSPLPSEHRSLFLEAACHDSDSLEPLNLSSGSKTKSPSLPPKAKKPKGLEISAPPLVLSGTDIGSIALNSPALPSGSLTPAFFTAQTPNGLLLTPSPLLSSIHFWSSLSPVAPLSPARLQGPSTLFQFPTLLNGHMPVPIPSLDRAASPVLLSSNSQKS
# Procedure, shortened: as §1
# FEV = target: T7, FEV (Homo sapiens, UniProt Q99581 1-238); conditions: protein: recombinant; tags: N-terminal GST; dsDNA, one strand shown
# T7 sequence: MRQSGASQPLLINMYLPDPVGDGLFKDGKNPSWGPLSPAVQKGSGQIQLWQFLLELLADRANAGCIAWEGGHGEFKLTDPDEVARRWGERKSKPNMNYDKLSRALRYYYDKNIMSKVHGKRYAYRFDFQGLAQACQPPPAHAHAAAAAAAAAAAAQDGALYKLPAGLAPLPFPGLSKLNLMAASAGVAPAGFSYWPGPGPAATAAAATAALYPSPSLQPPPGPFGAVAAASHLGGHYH
# Procedure, shortened: as §1
# ETV5 = ETV5 (Homo sapiens, UniProt P41161 1-510); conditions: protein: recombinant; tags: N-terminal GST; dsDNA, one strand shown
# Chain of ETV5 (P41161 whole entry): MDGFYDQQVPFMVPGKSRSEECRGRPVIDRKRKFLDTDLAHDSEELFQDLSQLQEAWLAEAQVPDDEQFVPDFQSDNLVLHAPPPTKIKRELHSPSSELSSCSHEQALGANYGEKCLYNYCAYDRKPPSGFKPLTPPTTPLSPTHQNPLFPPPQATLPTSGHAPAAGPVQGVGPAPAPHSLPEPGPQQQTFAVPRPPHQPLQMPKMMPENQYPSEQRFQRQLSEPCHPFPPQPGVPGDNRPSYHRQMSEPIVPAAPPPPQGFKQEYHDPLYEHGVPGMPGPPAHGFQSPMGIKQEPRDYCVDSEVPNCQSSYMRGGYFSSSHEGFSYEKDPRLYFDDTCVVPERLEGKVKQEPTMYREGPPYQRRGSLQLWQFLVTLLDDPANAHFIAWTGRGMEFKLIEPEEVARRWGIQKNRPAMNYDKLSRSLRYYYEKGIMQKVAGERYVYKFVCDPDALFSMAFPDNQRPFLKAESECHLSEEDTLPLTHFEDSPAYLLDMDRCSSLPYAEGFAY
# Procedure, shortened: as §1
# HSF1 = HSF1 (Homo sapiens, UniProt Q00613 1-529); conditions: protein: recombinant; tags: N-terminal GST; chain copies: 3; dsDNA, one strand shown
# Chain of HSF1 (Q00613 whole entry): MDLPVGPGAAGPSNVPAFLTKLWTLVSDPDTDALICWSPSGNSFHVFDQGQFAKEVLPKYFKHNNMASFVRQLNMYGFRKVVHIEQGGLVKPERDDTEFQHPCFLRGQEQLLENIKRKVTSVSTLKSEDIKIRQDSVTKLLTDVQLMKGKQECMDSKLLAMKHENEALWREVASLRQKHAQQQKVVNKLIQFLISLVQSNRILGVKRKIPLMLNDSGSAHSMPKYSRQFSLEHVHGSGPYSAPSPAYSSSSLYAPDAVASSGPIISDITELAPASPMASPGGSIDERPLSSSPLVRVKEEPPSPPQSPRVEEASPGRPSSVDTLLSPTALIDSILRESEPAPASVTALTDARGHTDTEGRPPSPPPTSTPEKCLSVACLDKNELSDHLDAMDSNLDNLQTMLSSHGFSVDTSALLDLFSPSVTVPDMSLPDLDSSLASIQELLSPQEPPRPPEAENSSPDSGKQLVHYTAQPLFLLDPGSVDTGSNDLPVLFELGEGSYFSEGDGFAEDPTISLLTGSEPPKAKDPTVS
# Procedure, shortened: as §1
# SPIC = target: T8, SPIC (Homo sapiens, UniProt Q8N5J4 1-248); conditions: protein: recombinant; tags: N-terminal GST; dsDNA, one strand shown
# T8 sequence: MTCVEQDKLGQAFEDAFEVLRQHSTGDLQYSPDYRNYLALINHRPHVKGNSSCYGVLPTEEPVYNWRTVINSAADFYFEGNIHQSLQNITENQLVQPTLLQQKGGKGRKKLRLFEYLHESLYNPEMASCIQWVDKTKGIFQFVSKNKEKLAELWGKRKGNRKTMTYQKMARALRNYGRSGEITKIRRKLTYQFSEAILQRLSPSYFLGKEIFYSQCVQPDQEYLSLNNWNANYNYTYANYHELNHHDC
# Procedure, shortened: as §1
# ELF4 = ELF4 (Homo sapiens, UniProt Q99607 1-663); conditions: protein: recombinant; tags: N-terminal GST; dsDNA, one strand shown
# Chain of ELF4 (Q99607 whole entry): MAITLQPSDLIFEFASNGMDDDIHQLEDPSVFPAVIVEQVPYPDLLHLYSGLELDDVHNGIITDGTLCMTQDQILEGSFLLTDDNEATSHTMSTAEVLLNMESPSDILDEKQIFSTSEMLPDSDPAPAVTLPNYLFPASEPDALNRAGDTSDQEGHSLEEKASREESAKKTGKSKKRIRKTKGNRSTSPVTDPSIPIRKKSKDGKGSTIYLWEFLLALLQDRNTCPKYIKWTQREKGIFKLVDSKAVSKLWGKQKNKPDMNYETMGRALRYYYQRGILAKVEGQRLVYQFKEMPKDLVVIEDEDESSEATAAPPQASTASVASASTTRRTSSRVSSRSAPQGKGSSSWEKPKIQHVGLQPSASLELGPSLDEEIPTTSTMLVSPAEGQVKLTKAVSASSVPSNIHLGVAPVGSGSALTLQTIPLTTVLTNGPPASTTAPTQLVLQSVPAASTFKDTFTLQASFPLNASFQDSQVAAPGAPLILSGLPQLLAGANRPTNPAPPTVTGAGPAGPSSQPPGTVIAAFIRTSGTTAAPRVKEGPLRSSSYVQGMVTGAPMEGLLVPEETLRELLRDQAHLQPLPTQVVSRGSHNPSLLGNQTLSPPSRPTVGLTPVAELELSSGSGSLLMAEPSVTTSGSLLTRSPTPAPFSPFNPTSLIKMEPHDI
# Procedure, shortened: as §1
# ELK4 = target: T9, ELK4 (Homo sapiens, UniProt P28324-2 1-405); conditions: protein: recombinant; tags: N-terminal GST; dsDNA, one strand shown
# T9 sequence: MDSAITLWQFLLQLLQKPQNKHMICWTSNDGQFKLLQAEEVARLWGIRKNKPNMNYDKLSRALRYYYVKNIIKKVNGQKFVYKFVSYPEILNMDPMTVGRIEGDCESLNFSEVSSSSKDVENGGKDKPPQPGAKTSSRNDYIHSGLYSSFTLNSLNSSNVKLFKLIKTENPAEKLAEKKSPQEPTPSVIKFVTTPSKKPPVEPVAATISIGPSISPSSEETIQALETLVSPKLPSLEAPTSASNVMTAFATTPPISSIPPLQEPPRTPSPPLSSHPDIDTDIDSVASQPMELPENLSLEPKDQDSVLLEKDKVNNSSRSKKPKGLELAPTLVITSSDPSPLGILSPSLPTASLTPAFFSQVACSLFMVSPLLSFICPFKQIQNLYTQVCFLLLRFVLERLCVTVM
# Procedure, shortened: as §1
# ETV2 = target: T10, ETV2 (Homo sapiens, UniProt O00321 1-342); conditions: protein: recombinant; tags: N-terminal GST; dsDNA, one strand shown
# T10 sequence: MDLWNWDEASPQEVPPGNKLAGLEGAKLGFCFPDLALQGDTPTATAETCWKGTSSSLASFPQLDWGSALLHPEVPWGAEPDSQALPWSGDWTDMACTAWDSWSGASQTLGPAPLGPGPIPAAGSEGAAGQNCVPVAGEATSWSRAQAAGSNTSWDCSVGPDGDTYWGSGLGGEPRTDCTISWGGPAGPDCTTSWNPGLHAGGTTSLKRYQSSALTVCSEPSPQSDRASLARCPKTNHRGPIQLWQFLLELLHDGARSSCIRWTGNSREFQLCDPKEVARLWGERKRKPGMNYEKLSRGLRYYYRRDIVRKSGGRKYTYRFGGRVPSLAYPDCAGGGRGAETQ
# Procedure, shortened: as §1
# ELF3 = target: T11, ELF3 (Homo sapiens, UniProt P78545 1-371); conditions: protein: recombinant; tags: N-terminal GST; dsDNA, one strand shown
# T11 sequence: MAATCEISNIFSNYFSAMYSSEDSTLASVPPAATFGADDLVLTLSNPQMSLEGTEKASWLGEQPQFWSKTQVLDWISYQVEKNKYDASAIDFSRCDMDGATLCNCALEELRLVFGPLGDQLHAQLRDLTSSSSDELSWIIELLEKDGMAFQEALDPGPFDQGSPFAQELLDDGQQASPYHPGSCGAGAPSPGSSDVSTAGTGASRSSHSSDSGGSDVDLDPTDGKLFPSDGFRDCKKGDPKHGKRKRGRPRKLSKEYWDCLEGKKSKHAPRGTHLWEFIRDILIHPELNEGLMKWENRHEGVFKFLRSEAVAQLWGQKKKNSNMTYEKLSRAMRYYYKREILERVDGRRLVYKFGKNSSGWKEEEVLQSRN
# Procedure, shortened: as §1
# CRX = CRX (Homo sapiens, UniProt O43186 1-299); conditions: protein: recombinant; tags: N-terminal GST; dsDNA, one strand shown
# Chain of CRX (O43186 whole entry): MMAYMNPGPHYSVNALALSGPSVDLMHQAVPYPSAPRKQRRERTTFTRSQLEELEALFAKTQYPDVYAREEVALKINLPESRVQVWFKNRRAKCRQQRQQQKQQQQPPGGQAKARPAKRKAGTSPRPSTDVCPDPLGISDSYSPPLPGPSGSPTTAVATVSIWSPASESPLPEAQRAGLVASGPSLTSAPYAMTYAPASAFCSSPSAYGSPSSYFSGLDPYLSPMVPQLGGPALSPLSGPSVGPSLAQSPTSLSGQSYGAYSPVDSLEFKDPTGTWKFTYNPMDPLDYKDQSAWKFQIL
# Procedure, shortened: as §1
# ETV1 = ETV1 (Homo sapiens, UniProt P50549 1-477); conditions: protein: recombinant; tags: N-terminal GST; dsDNA, one strand shown
# Chain of ETV1 (P50549 whole entry): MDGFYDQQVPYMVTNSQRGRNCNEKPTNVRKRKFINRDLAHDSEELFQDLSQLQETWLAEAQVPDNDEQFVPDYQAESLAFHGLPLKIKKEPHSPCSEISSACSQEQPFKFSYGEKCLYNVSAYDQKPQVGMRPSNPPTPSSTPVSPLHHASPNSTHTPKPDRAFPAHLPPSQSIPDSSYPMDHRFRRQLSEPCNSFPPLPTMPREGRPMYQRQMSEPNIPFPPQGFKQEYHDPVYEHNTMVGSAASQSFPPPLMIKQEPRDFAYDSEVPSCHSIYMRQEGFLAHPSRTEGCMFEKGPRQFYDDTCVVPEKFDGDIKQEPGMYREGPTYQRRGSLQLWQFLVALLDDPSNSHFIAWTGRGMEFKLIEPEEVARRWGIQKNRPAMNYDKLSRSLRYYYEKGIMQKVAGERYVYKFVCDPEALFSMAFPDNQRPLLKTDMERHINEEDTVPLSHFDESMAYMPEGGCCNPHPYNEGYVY
# Procedure, shortened: as §1
sequence,measurement,setting,value
TTCGAT,binding signal,FLI1,"1.32 fold enrichment (6-mer frequency, TF over GST control)"
same,binding signal,ELK1,"1.23 fold enrichment (6-mer frequency, TF over GST control)"
same,binding signal,GABPA,"1.22 fold enrichment (6-mer frequency, TF over GST control)"
same,binding signal,ERG,"1.43 fold enrichment (6-mer frequency, TF over GST control)"
same,binding signal,ELF1,"1.41 fold enrichment (6-mer frequency, TF over GST control)"
same,binding signal,EHF,"1.38 fold enrichment (6-mer frequency, TF over GST control)"
same,binding signal,SPI1,"1.29 fold enrichment (6-mer frequency, TF over GST control)"
same,binding signal,SPIB,"1.24 fold enrichment (6-mer frequency, TF over GST control)"
same,binding signal,ELK3,"1.32 fold enrichment (6-mer frequency, TF over GST control)"
same,binding signal,FEV,"1.27 fold enrichment (6-mer frequency, TF over GST control)"
same,binding signal,ETV5,"1.36 fold enrichment (6-mer frequency, TF over GST control)"
same,binding signal,HSF1,"1.79 fold enrichment (6-mer frequency, TF over GST control)"
same,binding signal,SPIC,"1.3 fold enrichment (6-mer frequency, TF over GST control)"
same,binding signal,ELF4,"1.27 fold enrichment (6-mer frequency, TF over GST control)"
same,binding signal,ELK4,"1.16 fold enrichment (6-mer frequency, TF over GST control)"
same,binding signal,ETV2,"1.23 fold enrichment (6-mer frequency, TF over GST control)"
same,binding signal,ELF3,"1.42 fold enrichment (6-mer frequency, TF over GST control)"
same,binding signal,CRX,"1.56 fold enrichment (6-mer frequency, TF over GST control)"
same,binding signal,ETV1,"1.34 fold enrichment (6-mer frequency, TF over GST control)"
